# Reference: PubChem BioAssay (Tox21)
# Where “and” joins values, the source holds several entries; their conditions need not be identical. Equal entries are not always repeated. Records with an inconclusive call do not appear. Entries that show only a call come without a potency. Calls of active or inactive are those of the source. Unless noted, calls follow the shape of the full dose curve.
# Key:
# [1] = Nuclear factor erythroid 2-related factor 2/antioxidant responsive element (Nrf2/ARE) small molecule agonists: qHTS cell viability counter screen in human keratinocytes (AID 1919968; active = well fitted curve in the direction sought with a large enough effect in the repeat runs; an effect the other way counts as inactive or inconclusive; also: nearly all actives have a fitted effect of over 55% in size)
# Procedure, shortened: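 HaCaT ARE reporter line, 1,500 cells/well; 5 h settle, 37 C/5% CO2; cpd in DMSO pinned; 23 h exposure; CellTiter-Fluor, 1 h; fluorescence.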
# [2] = Nuclear factor erythroid 2-related factor 2/antioxidant responsive element (Nrf2/ARE) small molecule agonists: luciferase reporter gene qHTS assay in human keratinocytes (AID 1919969); also: nearly all actives have a fitted effect of over 35% in size
# [3] = target: Gonadotropin-releasing hormone receptor (Homo sapiens) (UniProt P30968); test: Human gonadotropin-releasing hormone receptor (GnRHR) small molecule agonists, calcium flux assay in GnRHR-HEK293 cells (AID 1920063); also: nearly all actives have a fitted effect of over 35% in size
# Sequence of Gonadotropin-releasing hormone receptor (Homo sapiens) (P30968 whole entry, looked up): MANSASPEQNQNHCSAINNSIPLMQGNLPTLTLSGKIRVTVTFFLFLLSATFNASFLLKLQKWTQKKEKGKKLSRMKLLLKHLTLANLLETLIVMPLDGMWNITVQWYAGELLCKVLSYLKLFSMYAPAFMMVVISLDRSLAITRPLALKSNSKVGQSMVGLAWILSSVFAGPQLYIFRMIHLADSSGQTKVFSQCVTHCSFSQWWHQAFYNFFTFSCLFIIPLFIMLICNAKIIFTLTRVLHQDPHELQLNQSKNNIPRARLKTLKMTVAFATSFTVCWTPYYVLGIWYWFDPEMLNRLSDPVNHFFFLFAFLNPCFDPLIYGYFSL
# Procedure, shortened: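 GnRHR-HEK293, 1500 cells/well, 18 h 37 C/5% CO2; Ca dye 1 h 37 C; cpd pinned (DMSO), agonist mode; kinetic FL 480/540, 3 min, 1 s reads; 15 conc, n=3.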
# [4] = target: KiSS-1 receptor (Homo sapiens) (UniProt Q969F8); test: Human kisspeptin (KISS1R) small molecule agonists, calcium flux assay in KISS1R-HEK293 cells (AID 1920064; active = well fitted curve in the direction sought with a large enough effect in the repeat runs; an effect the other way counts as inactive or inconclusive)
# Sequence of KiSS-1 receptor (Homo sapiens) (Q969F8 whole entry, looked up): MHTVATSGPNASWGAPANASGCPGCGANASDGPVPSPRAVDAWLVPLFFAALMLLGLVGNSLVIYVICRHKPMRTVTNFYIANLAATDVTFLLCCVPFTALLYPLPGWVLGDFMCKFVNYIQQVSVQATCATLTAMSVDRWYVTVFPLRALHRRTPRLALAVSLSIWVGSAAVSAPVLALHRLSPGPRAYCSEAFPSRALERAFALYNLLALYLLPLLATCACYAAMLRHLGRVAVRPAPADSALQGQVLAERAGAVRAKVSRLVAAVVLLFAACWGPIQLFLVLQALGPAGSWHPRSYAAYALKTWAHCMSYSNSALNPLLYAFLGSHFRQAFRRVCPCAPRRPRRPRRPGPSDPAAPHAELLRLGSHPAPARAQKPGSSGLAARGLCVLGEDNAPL
# Procedure, shortened: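 Stable human KISS1R HEK293 line; 18 h plating, 37 C/5% CO2; calcium dye 1 h 37 C; compound pin transfer; kinetic fluorescence Ex/Em 480/540, 3 min.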
# [5] = G protein-coupled receptor (GPCR) small molecule agonists, calcium flux assay: HEK293 wild type cell line counter screen (AID 1920065)
# Procedure, shortened: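 Kinetic fluorescence at Ex/Em 480/540, recorded every second over 3 min, served as the read-out after compound addition. Each compound was tested at 15 concentrations in triplicate on cells pre-loaded with calcium dye for 1 h.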
# [6] = p53 small molecule agonists, cell-based qHTS assay with human liver microsomes (AID 1963577);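 also: p53 response element beta-lactamase reporter cells with liver microsomes plus NADPH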
# Procedure, shortened: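 HLM-supplemented p53RE-bla reporter assay: 16 h compound exposure at 37 C, microsomes and NADPH each 0.5 mg/mL final, read by fluorescence intensity.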
# [7] = p53 small molecule agonists, cell-based qHTS assay with rat liver microsomes (AID 1963578)
# Procedure, shortened: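 Quantitative HTS of the Tox21 10K library: p53RE-bla cells, rat liver microsomes plus NADPH at 0.5 mg/mL final each, 16 h at 37 C, beta-lactamase fluorescence detection.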
# [8] = p53 small molecule agonists, cell-based qHTS assay with human liver microsomes: qHTS cell viability counter screen (AID 1963579); also: nearly all actives have a fitted effect of over 45% in size
# Procedure, shortened: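 Viability of p53RE-bla cells is measured as CellTiter-Glo luminescence following a 16 h, 37 C incubation with compound, liver microsomes from human donors and NADPH.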
# [9] = p53 small molecule agonists, cell-based qHTS assay with rat liver microsomes: qHTS cell viability counter screen (AID 1963580); also: nearly all actives have a fitted effect of over 45% in size
# Procedure, shortened: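 p53RE-bla HCT-116 cells (4,000/well) rested 5 h at 37 C, then given Tox21 compounds in DMSO with rat liver microsomes (0.5 mg/mL final) plus NADPH (0.5 mg/mL final) for 16 h at 37 C. Viability read by CellTiter-Glo luminescence after 30 min at room temperature.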
# [10] = p53 small molecule agonists, cell-based qHTS assay: qHTS cell viability counter screen (AID 1963581); also: nearly all actives have a fitted effect of over 45% in size
# Procedure, shortened: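 HCT-116 p53RE-bla cells, 4,000/well, plated 5 h before compound pin transfer; 16 h at 37 C; bla substrate 2 h RT; then CellTiter-Glo, 30 min RT, luminescence.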
# [11] = p53 small molecule agonists, cell-based qHTS assay (AID 1963582; active = well fitted activation curve with a large enough effect in the signal ratio in the repeat runs, not every such curve was filed as active; the % refers to the signal ratio)
# Procedure, shortened: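 Reporter line: p53RE-bla. Pre-incubation 5 h, 37 C, 5% CO2; compound (DMSO, pin tool) 16 h, 37 C; B/G FRET substrate 2 h RT; fluorescence intensity read.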
# [12] = cAMP Responsive Elements (CRE) small molecule agonists, cell-based qHTS assay (AID 1963590)
# Procedure, shortened: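 HEK 293T CRE-bla, 2,000 cells/well, 18 h preincubation 37 C/5% CO2; cpds (DMSO) pinned, 3 h; LiveBLAzer B/G FRET substrate, 2 h RT.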
# [13] = cAMP Responsive Elements (CRE) small molecule antagonists, cell-based qHTS assay (AID 1963591; active = well fitted inhibition curve with a large enough effect in the signal ratio in the repeat runs, not every such curve was filed as active; the % refers to the signal ratio)
# Procedure, shortened: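 Beta-lactamase reporter read by FRET substrate (LiveBLAzer B/G) after 2 h at room temperature. CRE-bla HEK293T cells had received compound plus 0.25 uM (final) NKH477 for 3 h at 37 °C.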
# [14] = target: Beta-2 adrenergic receptor (Homo sapiens) (UniProt P07550); test: Adrenergic beta2 receptor (ADRB2) small molecule antagonists, cell-based qHTS assay (AID 1963592); also: series mostly up to about 92 µM; nearly all actives have a fitted effect of over 50% in size
# Sequence of Beta-2 adrenergic receptor (Homo sapiens) (P07550 whole entry, looked up): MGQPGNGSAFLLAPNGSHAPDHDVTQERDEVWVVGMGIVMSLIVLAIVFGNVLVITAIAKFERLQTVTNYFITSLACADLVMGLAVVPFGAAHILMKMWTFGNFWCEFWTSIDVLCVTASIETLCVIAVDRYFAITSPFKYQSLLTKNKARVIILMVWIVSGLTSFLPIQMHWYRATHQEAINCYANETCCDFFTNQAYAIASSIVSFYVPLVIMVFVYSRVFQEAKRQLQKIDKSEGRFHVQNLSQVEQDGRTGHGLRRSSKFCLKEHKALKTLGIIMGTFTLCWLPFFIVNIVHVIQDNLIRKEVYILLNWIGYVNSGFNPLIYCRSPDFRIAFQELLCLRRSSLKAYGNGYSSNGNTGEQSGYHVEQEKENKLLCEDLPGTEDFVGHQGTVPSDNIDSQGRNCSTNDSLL
# Procedure, shortened: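 Cells (CHO, stable ADRB2 overexpression) incubated 18-20hr at 37C; compounds added from DMSO; agonist mix (1nM isoproterenol, 100uM IBMX, 25uM Ro-20-1724) added; 0.5hr RT; d2-cAMP and anti-cAMP-cryptate added; 1hr RT; 665/615 nm read.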
# [15] = target: D(2) dopamine receptor (Homo sapiens) (UniProt P14416); test: Dopamine D2 receptor (DRD2) small molecule agonists, cell-based qHTS assay (AID 1963594); also: nearly all actives have a fitted effect of over 35% in size
# Sequence of D(2) dopamine receptor (Homo sapiens) (P14416 whole entry, looked up): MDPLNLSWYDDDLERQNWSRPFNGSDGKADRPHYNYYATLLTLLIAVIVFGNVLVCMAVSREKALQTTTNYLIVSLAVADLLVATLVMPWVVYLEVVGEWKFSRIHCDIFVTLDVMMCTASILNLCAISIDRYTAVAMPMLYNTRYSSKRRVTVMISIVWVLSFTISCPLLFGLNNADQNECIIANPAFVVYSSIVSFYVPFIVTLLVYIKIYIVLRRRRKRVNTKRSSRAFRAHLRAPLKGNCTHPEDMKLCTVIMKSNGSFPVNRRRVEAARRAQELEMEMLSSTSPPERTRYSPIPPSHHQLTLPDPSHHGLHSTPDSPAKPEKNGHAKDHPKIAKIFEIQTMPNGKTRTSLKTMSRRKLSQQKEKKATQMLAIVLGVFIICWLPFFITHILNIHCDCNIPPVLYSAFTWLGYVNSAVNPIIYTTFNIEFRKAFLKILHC
# Procedure, shortened: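 HEK293 cells stably expressing DRD2 were cultured 24 h at 37 C, then given Ro20-1724 (0.1 mM final) and compounds for 10 min at room temperature. NKH477 (200nM) was then added for 30 min. cAMP was read by HTRF.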
# [16] = target: D(2) dopamine receptor (Homo sapiens) (UniProt P14416); test: Dopamine D2 receptor (DRD2) small molecule antagonists, cell-based qHTS assay (AID 1963595; active = well fitted inhibition curve with a large enough effect in the signal ratio in the repeat runs, with a control signal flat; the % refers to the signal ratio)
# Procedure, shortened: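 HEK293 cells stably expressing DRD2 were preincubated with 0.1 mM Ro20-1724, then with compound for 10 min at room temperature. Cells were stimulated with 200 nM NKH477 plus 12 nM quinpirole for 30 min, and cAMP was read by HTRF.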
# [17] = target: 5-hydroxytryptamine receptor 2A (Homo sapiens) (UniProt P28223); test: 5-hydroxytryptamine receptor 2A (HTR2A) small molecule agonists, cell-based qHTS assay (AID 1963587); also: nearly all actives have a fitted effect of over 30% in size
# Sequence of 5-hydroxytryptamine receptor 2A (Homo sapiens) (P28223 whole entry, looked up): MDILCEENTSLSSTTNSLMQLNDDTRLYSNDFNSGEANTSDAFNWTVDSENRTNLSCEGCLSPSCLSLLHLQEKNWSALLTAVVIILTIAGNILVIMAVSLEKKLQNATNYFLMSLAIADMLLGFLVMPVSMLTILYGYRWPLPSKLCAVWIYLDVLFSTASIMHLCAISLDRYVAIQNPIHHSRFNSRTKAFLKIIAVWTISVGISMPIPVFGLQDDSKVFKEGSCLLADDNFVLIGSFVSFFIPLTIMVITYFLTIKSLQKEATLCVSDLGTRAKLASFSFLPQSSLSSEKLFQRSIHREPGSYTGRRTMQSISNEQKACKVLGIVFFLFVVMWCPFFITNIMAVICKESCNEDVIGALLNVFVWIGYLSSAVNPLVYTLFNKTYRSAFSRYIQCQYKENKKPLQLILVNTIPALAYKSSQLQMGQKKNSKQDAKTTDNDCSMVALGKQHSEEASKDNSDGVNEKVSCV
# Procedure, shortened: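 HTR2A-CHO cells, plated 18 h at 37 C/5% CO2, dye-loaded 1 h at 37 C; compounds in DMSO added by pin tool (agonist mode). Intracellular calcium flux read as kinetic fluorescence on FDSS over 2 min at 1 s intervals.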
# [18] = target: Muscarinic acetylcholine receptor M1 (Homo sapiens) (UniProt P11229); test: Cholinergic receptor muscarinic 1 (CHRM1) small molecule antagonists, cell-based qHTS assay (AID 1963588); also: nearly all actives have a fitted effect of over 40% in size; also: potency is read from the fitted curve at half-maximal effect
# Sequence of Muscarinic acetylcholine receptor M1 (Homo sapiens) (P11229 whole entry, looked up): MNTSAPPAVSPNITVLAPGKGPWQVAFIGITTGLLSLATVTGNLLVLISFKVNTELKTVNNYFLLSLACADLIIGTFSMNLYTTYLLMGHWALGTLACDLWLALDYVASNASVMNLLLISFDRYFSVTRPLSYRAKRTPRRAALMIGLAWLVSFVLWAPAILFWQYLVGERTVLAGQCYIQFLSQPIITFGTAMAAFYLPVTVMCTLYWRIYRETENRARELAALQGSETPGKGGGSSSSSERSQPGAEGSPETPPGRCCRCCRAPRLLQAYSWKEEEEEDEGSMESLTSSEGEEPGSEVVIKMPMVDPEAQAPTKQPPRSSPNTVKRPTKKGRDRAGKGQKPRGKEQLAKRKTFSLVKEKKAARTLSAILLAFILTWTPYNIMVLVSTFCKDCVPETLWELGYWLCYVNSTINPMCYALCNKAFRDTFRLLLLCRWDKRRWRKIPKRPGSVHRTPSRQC
# Procedure, shortened: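 CHRM1-CHO calcium-flux assay, antagonist mode. Cells were seeded 18 h, dye-loaded 1 h at 37 C and given compound for 5 min at RT, then acetylcholine was added at 50nM. FDSS fluorescence was read 3 min; 15 concentrations, three runs.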
# [19] = target: Muscarinic acetylcholine receptor M1 (Homo sapiens) (UniProt P11229); test: Cholinergic receptor muscarinic 1 (CHRM1) small molecule agonists, cell-based qHTS assay (AID 1963589); also: nearly all actives have a fitted effect of over 35% in size
# Procedure, shortened: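 Human M1 in stable CHO line; 18 h plating, 1 h dye load 37 C; cpd added (agonist mode); Ca2+ fluorescence kinetic read, 1 s intervals; 15 conc, 3 runs.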
# [20] = target: 5-hydroxytryptamine receptor 2A (Homo sapiens) (UniProt P28223); test: 5-hydroxytryptamine receptor 2A (HTR2A) small molecule antagonists, cell-based qHTS assay (AID 1963586); also: nearly all actives have a fitted effect of over 45% in size
# Procedure, shortened: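 Antagonist-mode intracellular calcium assay: DOI (4 nM) added after 5 min compound pre-incubation at room temperature to dye-loaded HTR2A-CHO cells. Fluorescence followed for 3 min, sampled every second.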
SMILES,Potency [1],Potency [2],Potency [3],Potency [4],Potency [5],Potency [6],Potency [7],Potency [8],Potency [9],Potency [10],Potency [11],Potency [12],Potency [13],Potency [14],Potency [15],Potency [16],Potency [17],Potency [18],Potency [19],Potency [20]
O=C/C=C/c1ccccc1,inactive,inactive,inactive,inactive,inactive,inactive,inactive,inactive,inactive,inactive,inactive,inactive,inactive,inactive,inactive,inactive,,,,
CCN(CC)N=O,inactive,inactive,inactive,inactive,inactive,inactive,inactive,inactive,inactive,inactive,inactive,inactive,inactive,inactive,,inactive,,,,
C=CCc1ccc2c(c1)OCO2,inactive,inactive,inactive,inactive,inactive,inactive,inactive,inactive,inactive,inactive,inactive,inactive,,inactive,inactive,inactive,,,,
NC(=O)CN1CCCC1=O,inactive,inactive,inactive,inactive,inactive,inactive,inactive,inactive,inactive,inactive,inactive,inactive,,,inactive,inactive,,,,
CCC(=O)O[C@H]1CC[C@H]2[C@@H]3CCC4=CC(=O)CC[C@]4(C)[C@H]3CC[C@]12C,inactive,inactive,inactive,inactive,inactive,inactive,inactive,inactive,inactive,inactive,inactive,,,inactive,inactive,inactive,inactive,5.3 µM (active) and 4.6 µM (active),inactive,
C1CCC(NC2CCCCC2)CC1,inactive,inactive,inactive,inactive,inactive,inactive,inactive,inactive,inactive,,inactive,inactive,inactive,inactive,inactive,inactive,inactive,inactive,inactive,inactive
CCCCC(CC)CO[N+](=O)[O-] (stereo not drawn),inactive,inactive,inactive,inactive,inactive,inactive,inactive,inactive,inactive,,inactive,inactive,inactive,inactive,inactive,inactive,inactive,inactive,inactive,inactive
O=C(Cl)OCc1ccccc1,inactive,inactive,inactive,inactive,inactive,inactive,inactive,inactive,inactive,,inactive,inactive,inactive,inactive,inactive,inactive,inactive,,inactive,inactive
